Consider 29 compounds from PubChem BioAssay (NCATS).

Values without a mark were called inactive. Records with an inconclusive call do not appear. A call without a number means that no potency is given here. The source made the active and inactive calls. Unless noted, calls follow the shape of the dose curve; as a rule, active = well fitted curve in the direction sought with a large enough effect; inconclusive = small, poorly fitted or top-dose-only effect, or another doubt; inactive = no such curve, though single readings can be large; an effect the other way counts as inactive or inconclusive.

The nature of test [1]: qHTS Assay for Identification of Small Molecule Agonists for Hypoxia Response Element Signaling Pathway (AID 914; active = well fitted activation curve with a large enough effect in the signal ratio, with a control signal flat, not every such curve was filed as active; the % refers to the signal ratio; also: potency is read from the fitted curve at half-maximal effect). The settings on record: ME-180 (cervical carcinoma) HRE-bla reporter, beta-lactamase ratio, CoCl2, 17 h; activation: active compounds read high. In outline: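 Reporter activity (beta-lactamase, CCF4 460nm/530nm ratio) in HRE-bla ME-180 cells is recorded after 17 h compound exposure with EC50 CoCl2 at 37 degrees Celsius. AC50 values come from titration data.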
In general terms: Quantitative high-throughput screening tests each substance at several concentrations.

Test [2] is described as follows: qHTS Assay for Identification of Small Molecule Agonists for Thrombopoietin (TPO) Signaling Pathway (AID 917). Particulars: TPO signaling pathway reporter cells, agonist qHTS, stimulated with TPO at its EC50; series mostly up to 38.5 µM. In a few lines: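 We measured Glycoprotein IIb promoter–luciferase output in IL-3-starved Ba/F3 murine cells expressing the human TPO receptor after 24 hrs at 37 C with compounds and 26 pM TPO.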

Test [3] deals with Muscarinic acetylcholine receptor M1 (Rattus norvegicus) (UniProt P08482). Put plainly: qHTS Assay for Antagonists of Acetylcholine Muscarinic M1 Receptor: Kinetic Measurement of Intracellular Calcium Response (AID 943). Also: nearly all actives have a fitted effect of over 75% in size. Also: potency is read from the fitted curve at half-maximal effect. The settings on record: M1-expressing cells, kinetic intracellular calcium fluorescence; series mostly up to 35.3 µM. In outline:
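Rat M1-CHO cells, 2000/well, overnight → Fluo-4 no-wash dye with probenecid, 1 h 37C → compound 10 min, room temp → basal read 6 s → carbachol EC80 (100 nM) → 4 min kinetic read; peak/basal.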

In test [4] the target is Pyruvate kinase (Leishmania mexicana) (UniProt Q27686). Put plainly: qHTS Validation Assay for Inhibitors of Leishmania Mexicana Pyruvate Kinase (AID 945). Particulars: purified L. mexicana pyruvate kinase, enzyme activity, E451W mutant enzyme; series mostly up to 57.5 µM. In a few lines:
(§1)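 Mutant LmPYK (E451W), 0.2 nM, plus 0.5 mM PEP and 0.1 mM ADP in 50 mM imidazole pH 7.2 containing 0.01% Tween 20 and 0.05% BSA. Incubated 1 h at room temperature; luminescence via PKLight, normalized to DMSO.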

In test [5] the target is Pyruvate kinase PKM (Homo sapiens) (UniProt P14618). As to the kind of experiment: qHTS Assay for Activators of Human Muscle Pyruvate Kinase (AID 954; active = well fitted curve in the direction sought with a large enough effect, not every such curve was filed as active). The settings on record: purified human muscle pyruvate kinase, luciferase-coupled luminescence, 1 h; series mostly up to 57.5 µM. In outline:
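Purified human PKM2 (0.1 nM) with 0.5 mM PEP (Km) and 0.1 mM ADP in 50 mM imidazole pH 7.2, KCl, MgCl2, 1 h at room temperature; ATP formed read by coupled luciferase luminescence. Normalized to no-enzyme/110 uM thiadiazolimine inhibition; 0.3 nM enzyme column for activation.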

The nature of test [6]: Confirmation and Secondary Assay for Modulators of Hemoglobin Beta Chain Splicing at IVS2 705 locus (AID 930).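 Also: HeLa cells stably expressing the EGFP-705 splicing reporter; GFP fluorescence per well restored by corrected splicing of the IVS2-705 intron in EGFP.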 Particulars: HeLa EGFP-705 splicing reporter, GFP fluorescence, 48 h; series mostly up to 46.1 µM. In a few lines: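 Stable HeLa line with EGFP disrupted by mutant beta-globin intron 2 (705). Overnight attachment, then 2 days of compound at 37C, 5% CO2. Signal: peak GFP intensity summed over objects 5-250 µm.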

For test [7], the target named is Muscarinic acetylcholine receptor M1 (Rattus norvegicus) (UniProt P08482). Put plainly: qHTS Assay for Antagonists of Acetylcholine Muscarinic M1 Receptor: Measurement of IP-One Response (AID 944). Also: nearly all actives have a fitted effect of over 75% in size. Particulars: CHO-M1 cells, IP-One HTRF, antagonist mode; series mostly up to 46.1 µM. In outline: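 M1-CHO (rat), 2000 cells/well, overnight recovery; cpd 10 min; carbachol EC80 (200 nM), 30 min, HEPES buffer + 50 mM LiCl pH 7.4; IP-One HTRF, Ex 337, Em 620/665 nm.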
Sequence of Muscarinic acetylcholine receptor M1 (Rattus norvegicus) (P08482 whole entry, looked up): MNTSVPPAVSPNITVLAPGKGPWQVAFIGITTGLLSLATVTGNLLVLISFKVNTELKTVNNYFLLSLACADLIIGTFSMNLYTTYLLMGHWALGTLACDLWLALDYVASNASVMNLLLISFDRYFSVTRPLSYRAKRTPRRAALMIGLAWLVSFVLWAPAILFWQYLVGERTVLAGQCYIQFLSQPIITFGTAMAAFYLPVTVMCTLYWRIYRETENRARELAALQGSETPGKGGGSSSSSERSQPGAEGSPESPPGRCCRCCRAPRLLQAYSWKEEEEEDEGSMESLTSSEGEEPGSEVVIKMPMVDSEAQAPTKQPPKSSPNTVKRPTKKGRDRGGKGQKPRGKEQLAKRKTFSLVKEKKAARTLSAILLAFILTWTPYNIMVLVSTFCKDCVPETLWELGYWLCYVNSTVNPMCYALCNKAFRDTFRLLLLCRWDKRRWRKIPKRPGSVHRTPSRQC

The target in test [8] is Cytochrome P450 2C19 (Homo sapiens) (UniProt P33261). As to the kind of experiment: qHTS Assay for Inhibitors and Substrates of Cytochrome P450 2C19 (AID 899). Also: nearly all actives have a fitted effect of over 60% in size. The settings on record: recombinant CYP2C19, luciferin-H EGE luminescence; series mostly up to 57.1 µM. In outline:
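Reactions contain 5nM enzyme, 10uM Luciferin-H EGE (KM) and 50mM KPO4; compound preincubates 10 min at 37C, NADPH regeneration starts turnover for 60 min. Luminescence after detection reagent gives activity.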

For test [9], the target named is Pyruvate kinase (Leishmania mexicana) (UniProt Q27686). Put plainly: qHTS Validation Assay for Activators of Leishmania Mexicana Pyruvate Kinase (AID 959). Particulars: purified L. mexicana pyruvate kinase, enzyme activity; series mostly up to 57.5 µM. In outline:
as §1

The nature of test [10]: qHTS Assay for Identification of Small Molecule Antagonists for Thrombopoietin (TPO) Signaling Pathway (AID 918). Also: potency is read from the fitted curve at half-maximal effect; nearly all actives have a fitted effect of over 60% in size. The settings on record: TPO-dependent cell signaling reporter, antagonist mode. In outline:
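Ba/F3 (murine, hTPO-R, GPIIb-luc reporter); overnight IL-3 withdrawal; cpd + TPO 26 pM final (EC50); 24 h 37 C/5% CO2; Steadylite luminescence after 10 min RT.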

Sequence of Cytochrome P450 2C19 (Homo sapiens) (P33261 whole entry, looked up): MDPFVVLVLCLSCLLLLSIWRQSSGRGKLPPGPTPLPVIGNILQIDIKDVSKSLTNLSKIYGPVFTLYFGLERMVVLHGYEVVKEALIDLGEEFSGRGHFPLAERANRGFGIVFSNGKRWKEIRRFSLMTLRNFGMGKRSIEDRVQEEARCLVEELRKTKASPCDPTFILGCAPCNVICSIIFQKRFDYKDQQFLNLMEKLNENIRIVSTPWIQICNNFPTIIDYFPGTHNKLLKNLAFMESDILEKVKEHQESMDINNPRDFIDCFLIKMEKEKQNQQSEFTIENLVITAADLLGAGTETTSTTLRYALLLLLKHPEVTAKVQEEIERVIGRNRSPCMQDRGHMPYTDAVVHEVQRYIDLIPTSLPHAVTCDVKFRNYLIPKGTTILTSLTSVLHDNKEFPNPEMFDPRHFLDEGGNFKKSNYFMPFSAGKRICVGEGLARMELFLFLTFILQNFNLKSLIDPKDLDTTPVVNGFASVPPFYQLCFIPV
Sequence of Pyruvate kinase (Leishmania mexicana) (Q27686 2-499 E452W): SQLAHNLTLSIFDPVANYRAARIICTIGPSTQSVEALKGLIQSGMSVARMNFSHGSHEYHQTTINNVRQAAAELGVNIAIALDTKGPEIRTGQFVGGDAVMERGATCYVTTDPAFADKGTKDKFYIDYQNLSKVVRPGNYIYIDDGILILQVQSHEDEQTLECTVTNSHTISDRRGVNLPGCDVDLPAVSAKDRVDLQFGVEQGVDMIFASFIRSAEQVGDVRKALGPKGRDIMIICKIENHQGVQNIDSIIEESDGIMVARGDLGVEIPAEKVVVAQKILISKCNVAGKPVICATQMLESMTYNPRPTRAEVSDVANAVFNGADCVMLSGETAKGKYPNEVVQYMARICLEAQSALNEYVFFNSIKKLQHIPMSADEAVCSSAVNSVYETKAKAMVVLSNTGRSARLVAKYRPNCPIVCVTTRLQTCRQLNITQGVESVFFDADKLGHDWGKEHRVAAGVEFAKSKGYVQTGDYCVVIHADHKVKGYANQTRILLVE
Sequence of Pyruvate kinase PKM (Homo sapiens) (P14618 whole entry, looked up): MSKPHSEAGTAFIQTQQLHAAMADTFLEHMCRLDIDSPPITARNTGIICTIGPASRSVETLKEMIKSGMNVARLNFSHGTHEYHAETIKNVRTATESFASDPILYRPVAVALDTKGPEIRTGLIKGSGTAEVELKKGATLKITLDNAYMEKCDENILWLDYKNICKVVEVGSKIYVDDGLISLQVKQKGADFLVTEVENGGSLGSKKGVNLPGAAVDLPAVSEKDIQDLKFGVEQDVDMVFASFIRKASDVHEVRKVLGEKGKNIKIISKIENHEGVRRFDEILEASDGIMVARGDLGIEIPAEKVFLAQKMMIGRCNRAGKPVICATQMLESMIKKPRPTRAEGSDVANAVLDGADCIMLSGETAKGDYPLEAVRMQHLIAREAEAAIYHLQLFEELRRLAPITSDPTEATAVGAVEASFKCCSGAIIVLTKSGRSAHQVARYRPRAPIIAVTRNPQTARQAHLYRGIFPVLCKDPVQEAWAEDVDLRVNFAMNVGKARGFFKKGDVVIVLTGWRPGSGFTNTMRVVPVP

Take `CCCCCCC/C=C\CCCCCCCCC(=O)O`: in test [1], the activation was -14%. Also, the Potency result in test [2], in [3] and in test [4] was “inactive” each time. Moreover, the outcome in test [5] was inactive.

Consider `O=C(O)c1ccccc1Nc1ccccc1`, for which the Potency result in test [2], in test [3] and in [7] was “inactive” in each case. Moreover, the compound was called inactive in test [6] and in test [5].

`Cn1cc(C(=O)OCC2CCN(CCNS(C)(=O)=O)CC2)c2ccccc21`: the Potency result in test [8], in test [2], in test [7] and in test [4] was “inactive” in each case. Also, the activation in [1] was 26.2%. The compound was called inactive in [5].

With `CC(C)(CO)Cc1cc(C(C)(C)C)c(O)c(C(C)(C)C)c1`, in test [1], the Potency was 12.6 µM (active). Further, the Potency result in [2] and in test [3] was “inactive” throughout. For the same compound, in test [5], the compound was called inactive.

Turning to `Nc1ccc(N2C(=O)c3ccccc3C2=O)c(Cl)c1`, the activation in [1] is -21.1%. Moreover, the Potency entry in [2], in [7] and in [4] was “inactive” in each case. For the same compound, the outcome in [5] was inactive.

Turning to `Cn1c(=O)c2[nH]c(C3CCCC3)nc2n(C)c1=O`, the activation in [1] is -4.29%. The Potency result in test [2], in [3] and in test [4] was “inactive” in each case. Also, the compound was called inactive in [6] and in test [5].

Regarding `CCCn1c(=O)c2c(ncn2C)n(CCC)c1=O`, the activation in test [1] is 3.52%. The Potency entry in test [2], in test [3] and in test [4] was “inactive” each time. For the same compound, the call in test [5] was inactive.

`CC(C)NC[C@H](O)COc1ccc(CC(N)=O)cc1`: the Potency entry in test [2] and in test [4] was “inactive” each time. Moreover, the call in test [6] and in [5] was inactive.

For `NC(N)=NC(N)=Nc1ccccc1`, the Potency entry in test [8], in [2], in test [3] and in test [4] was “inactive” throughout. The outcome in test [6] and in test [5] was inactive.

Regarding `Nc1nc2ccc(Cl)cc2c2nc(-c3ccco3)nn12`, the Potency result in test [8], in test [3], in [7] and in test [4] was “inactive” each time. In addition, the call in test [5] was inactive.

`OC1(c2ccc(Cl)cc2)CCN(Cc2c[nH]c3ccccc23)CC1`: the Potency entry in test [8] and in [4] was “inactive” throughout. The outcome in test [5] was inactive.

As for `COc1cc(/C=C(\C#N)C(=O)c2ccc(O)c(O)c2)cc(I)c1O`, in [9], the Potency is 15.8 µM (active).

On to `CC1=C(/C=C/C(C)=C/C=C/C(C)=C\C(=O)O)C(C)(C)CCC1`, for which, in test [6], the compound was classed as inactive.

Regarding `N=C(N)c1ccc(N)cc1`, in [4], the Potency result was “inactive”. For the same compound, in test [5], the outcome was inactive.

Regarding `CC(C)(C)c1cc(/C=C(\C#N)C(N)=S)cc(C(C)(C)C)c1O`, the Potency entry in test [4] is “inactive”. Also, the compound was called inactive in [5].

For `C=C(C)C1CC=C(C(=O)O)CC1` (configuration not stated), the compound was classed as inactive in [6].

On to `O=C1OC(=O)C2C3CCC(O3)C12` (configuration not stated), for which the compound was called inactive in test [6].

On to `COc1ccccc1N1CCN(CCCCNC(=O)c2ccc3ccccc3c2)CC1`, for which, in test [5], the compound was called inactive.

With `CN1CCN(c2nc3cc(C(F)(F)F)ccc3n3cccc23)CC1`, the Potency result in test [3], in [7] and in test [4] was “inactive” in each case. The call in [5] was inactive.

Take `CCCCOC(=O)NS(=O)(=O)c1sc(CC(C)C)cc1-c1ccc(Cn2c(CC)nc3c(C)cc(C)nc32)cc1`: in [7], the Potency result was “inactive”. Besides, the result in test [5] was inactive.

`NC(N)=NC(N)=Nc1cccc(Cl)c1`: the Potency result in test [7] and in [4] was “inactive” in each case. Besides, the result in test [5] was inactive.

`N=C(N)SCCc1cnc[nH]1`: the Potency in [10] is 0.794 µM (active). The Potency entry in [3], in test [7] and in [4] was “inactive” each time. Further, the compound was classed as inactive in test [5].

On to `N=C(N)c1ccc(OCCCCCOc2ccc(C(=N)N)cc2)cc1` (tested in a mixture with another compound), for which, in test [5], the compound was classed as inactive.

Consider `COc1ccc(NC(=O)c2ccc(-c3ccc(-c4noc(C)n4)cc3C)cc2)cc1N1CCN(C)CC1`, for which, in test [10], the Potency was 10 µM (active). Also, the Potency entry in [4] is “inactive”. Also, the compound was called inactive in [5].

Consider `OC[C@H]1O[C@@H](n2cnc3cncnc32)[C@H](O)[C@@H]1O`, for which the call in [6] was inactive.

As to `CCCCCCCCCCCCCCC[C@H](O)[C@H](N)CO`, the Potency was 12.6 µM (active) in test [10] and 8.91 µM (active) in test [3]. For the same compound, the Potency entry in test [7] and in test [4] was “inactive” each time. For the same compound, the compound was called inactive in test [5].

In the case of `NC(=O)CC[C@H](N)C(=O)O`, in test [6], the compound was called inactive.

With `CN1C2CCC1CC(OC(c1ccccc1)c1ccccc1)C2` (configuration not stated), the outcome in test [6] was inactive.

Consider `COC(=O)[C@H](NC(=O)c1cc(-c2ccccc2)nc2ccccc12)c1ccccc1`, for which the Potency result in test [2] and in test [4] was “inactive” each time. In test [5], the compound was classed as inactive.
